Screening results from PubChem BioAssay.
Only some compounds are listed: those with a hit (about 21% of all), similar ones and a draw of the others.
Shiga toxin inh – blocks Shiga toxin action in Vero cells. Vero cells, Shiga toxin protein synthesis inhibition reporter. inhibition, % at 38.7 µM. 290,000 tested, 9.2% active; in the data active means inhibition mostly above about 28%, no sharp cut-off; inactive means mostly below about 43%
Pf growth 96h – P. falciparum growth inhibition at 96 hours | P. falciparum luciferase reporter growth, 96 h | Potency, µM (top dose mostly 28.7 µM), hits mostly inhibitors | 320,000 tested, 6.9% active
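96 h incubation, 37 C, 5% CO2, of luciferase-reporter P. falciparum-infected RBCs (2% hematocrit, 0.05% parasitemia final) with test compounds; endpoint luminescence.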
NS1 inh – blocks influenza NS1 protein function. Potency, µM (highest dose often 46.1 µM). 270,000 tested, 0.4% active. AID 2326; calls by dose curve; further: actives are rising curves; nearly all actives have a fitted effect of over 50% in size
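S. cerevisiae expressing influenza A NS1, grown in glucose, washed, then diluted 1:100 into pH 6.0 -URA galactose medium with 23 nl compound. Growth recovery read as OD600; NS1-free strain serves as control.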
Cycloheximide cs – counter-screen hit for Shiga toxin inhibitors, cycloheximide; cell reporter, cycloheximide protein synthesis inhibition counterscreen; max response, %; 300,000 tested, 12% active; in the data active means max response mostly above about 13%, no sharp cut-off; inactive means mostly below about 14%; further: read at 38.3 µM for the half of the compounds with a filed dose
Pf growth 48h – inhibits P. falciparum growth in the first generation, 48 h. 310,000 tested, 5.9% active. Potency, µM (series often up to 28.7 µM), actives largely listed as inhibitors. P. falciparum luciferase growth in erythrocytes, 48 h
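Compounds are pin-transferred into medium, infected erythrocytes (2% hematocrit, 0.1% parasitemia final) are added, and plates sit one parasite generation at 37 C in 5% CO2. Detection reagent is then added and luminescence measured.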
Each line names hits and unclear results; the compound was inactive in the other large screens; ! = not confirmed by another sample. Unless noted, the call rests on the fitted dose curve; in most records, active means well fitted inhibition curve with a large enough effect; inconclusive means small, poorly fitted or top-dose-only effect, or another doubt; inactive means no such curve, though single readings can be large or run the other way.

CCOc1ccc(N(CC(=O)NCc2ccccc2)S(C)(=O)=O)cc1	Shiga toxin inh 68.1, Cycloheximide cs 26.3
O=C(NCCc1ccccc1)c1ccccc1Cl	Cycloheximide cs 13
Cn1cc(CNCc2ccc(-n3cccn3)cc2)c(-c2ccccc2F)n1	none
COc1cc(OC)cc(C(=O)Nc2ccccc2C(=O)N2CCCC2)c1	Shiga toxin inh 60, Cycloheximide cs 30
NC(=O)c1ccccc1OCCOc1ccc(Br)cc1	Shiga toxin inh 57, Cycloheximide cs 17
CCCCOCCCNC(=O)C1CCCCC1	Pf growth 96h 8.28µM
Cc1ccc(-c2nn(-c3ccccc3)cc2C(=O)N2CCN(C3CCS(=O)(=O)C3)CC2)cc1 (stereo not drawn)	Pf growth 96h inconclusive (no result: Shiga toxin inh, NS1 inh, Cycloheximide cs)
Cc1ccnc(NC(=O)CCCc2c[nH]c3ccccc23)c1	Shiga toxin inh 46, Cycloheximide cs 23
Cc1ccc(NC(=O)N/C=C/c2ccc(Cl)cc2)cc1	Pf growth 96h inconclusive
COCCN(C(=O)CCC(=O)Nc1cc(C)on1)C(C(=O)NC1CCCC1)c1ccccc1C (stereo not drawn)	Pf growth 48h inconclusive
CC(=O)n1cc(/C=N/NC(=O)c2ccccc2O)c2ccccc21	Shiga toxin inh 66, Cycloheximide cs 26
CCOC(=O)N1CCN(S(=O)(=O)c2ccc(C(=O)N(CCN(CC)CC)c3nc4ccc(C)cc4s3)cc2)CC1	Cycloheximide cs 23
O=[N+]([O-])c1ccc2c(c1)S(=O)c1ccccc1-2 (stereo not drawn)	Pf growth 96h inconclusive, Pf growth 48h 8.3µM
CCCCOC(=O)C1Cc2ccccc2C(=O)O1 (stereo not drawn)	none (no result: Pf growth 48h)
O=C(COc1ccc2cc(Br)ccc2c1Br)N1CCOCC1	Shiga toxin inh 30, Cycloheximide cs 29
COC(=O)c1cc2occc2n1Cc1c(F)cccc1Cl	Pf growth 96h 2.6µM
COCCNC(=O)CN1CCN(Cc2cccc(Cl)c2)C1=O	none
COc1ccc(C(c2nnnn2C(C)(C)C)N2CCN(C(=O)c3ccco3)CC2)cc1 (stereo not drawn)	none
CN(C)C(=O)c1nnsc1Sc1ccc(Cl)cc1	Shiga toxin inh 51, Cycloheximide cs 26 (no result: NS1 inh)
COC(=O)c1ccc(COc2cc(C)ccc2C)o1	Shiga toxin inh 91, Cycloheximide cs 46
O=C(O)CSc1cccc[n+]1[O-]	none
Cc1ccc(-c2csc(CC(N)=O)n2)cc1	Shiga toxin inh 66, Pf growth 96h inconclusive, Cycloheximide cs 31 (no result: NS1 inh)
O=C(Cn1cnc([N+](=O)[O-])c1)Nc1cc(Oc2ccc(Cl)cc2Cl)cc([N+](=O)[O-])c1	NS1 inh inconclusive, Pf growth 48h 13µM
O=C(CN1CCCCCC1)Nc1ccc(Br)cn1	NS1 inh inconclusive, Cycloheximide cs 15
CC(=O)c1cccc(NC(=O)NCCc2ccc(Cl)cc2)c1	Shiga toxin inh 38
C=CCN=Cc1c(C)[nH]n(-c2ccccc2)c1=O	Shiga toxin inh 93, Cycloheximide cs 22 (no result: NS1 inh)
COc1ccc(CN2CCC(n3nccc3NC(=O)C3CC3)CC2)cc1O	none
CC(C)[C@H](NC(=O)N1CCn2c1nc1ccccc12)C(=O)N1CCCCC1	Pf growth 96h inconclusive, Pf growth 48h inconclusive
O=C1CCC(O)CCN1CCSc1ccccc1 (stereo not drawn)	Shiga toxin inh 50, Cycloheximide cs 34
CCCC1=C(C(=O)OCC)C(c2ccc(OC)c(CSc3ccccn3)c2)C(C#N)=C(N)O1 (stereo not drawn)	Pf growth 96h inconclusive, Pf growth 48h 9.3µM
CCOC(=O)c1cc(C(=O)OCC)c(=O)[nH]c1SCc1ccccc1	none (no result: Shiga toxin inh)
COc1ccc(CNC(=O)C/C(C)=N/NC(=O)c2cnccn2)cc1	Shiga toxin inh 71, Cycloheximide cs 45
N#Cc1c(-c2ccccc2)cc(-c2ccc(O)cc2)nc1N	Pf growth 48h inconclusive
O=C(CN1CCCC1)Nc1ccc(Br)cc1	Pf growth 96h inconclusive (no result: NS1 inh)
O=C(NCc1nc2ncc(Br)cc2[nH]1)c1ccccc1	Cycloheximide cs 15
CCOc1ccc2[nH]c3c(N4CCN(C(=O)c5ccco5)CC4)ncnc3c2c1	Pf growth 96h 12µM, Pf growth 48h inconclusive
COc1cc(C(=O)OCC(=O)Nc2cc(S(=O)(=O)N3CCOCC3)ccc2C)ccc1OCC(C)C	Pf growth 48h inconclusive (no result: Shiga toxin inh, NS1 inh, Cycloheximide cs)
O=C(N/N=C/c1cccnc1)c1sc2ccccc2c1Cl	Cycloheximide cs 21.0, Pf growth 48h inconclusive
Cn1c(C(=O)O)c(CC(=O)N2CCC(Cc3ccccc3)CC2)c2ccccc21	Pf growth 96h inconclusive
